Laboratory results reported in PubChem BioAssay AID1159580 (chemical genetic matrix, 2015).
Hit rate of the full screen: of about 5,500 compounds, about 2,000 (36%) were called active. Inconclusive results (about 18%) are left out. Rule as the data show it: active = normalized growth mostly below about 0.91 (no sharp cut-off); inconclusive = no clear call, values can overlap the other calls; inactive = mostly above about 0.92. The list shows a part of the results.

Experiment: chemical genetic growth profiling, strain panel (AID 1159580);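 also: tested at 20 µM; growth read once vehicle control cultures reached saturation at 30 °C; 1 = growth at the plate median or of vehicle wells; lower values mean less growth of the strain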
Settings: S. cerevisiae deletion strains, growth OD
[1] = locus YAL021C, strain ccr4, active compounds read low
[2] = locus YAL026C, strain drs2, active compounds read low
[3] = locus YAL030W, strain snc1, active compounds read low
[4] = locus YBL061C, strain skt5, active compounds read low
[5] = locus YBR009C, strain hhf1, active compounds read low
[6] = locus YBR023C, strain chs3, active compounds read low
[7] = locus YBR171W, strain sec66, active compounds read low
[8] = locus YBR231C, strain swc5, active compounds read low
[9] = locus YBR279W, strain paf1, active compounds read low
[10] = locus YCL011C, strain gbp2, active compounds read low
[11] = locus YCL016C, strain dcc1, active compounds read low
[12] = locus YCL061C, strain MRC1, active compounds read low
[13] = locus YCL069W, strain vba3, active compounds read low
[14] = locus YCR088W, strain abp1, active compounds read low
[15] = locus YDL005C, strain med2, active compounds read low
[16] = locus YDL040C, strain nat1, active compounds read low
[17] = locus YDR001C, strain nth1, active compounds read low
[18] = locus YDR069C, strain doa4, active compounds read low
[19] = locus YDR137W, strain rgp1, active compounds read low
[20] = locus YDR159W, strain sac3, active compounds read low
[21] = locus YDR297W, strain sur2, active compounds read low
[22] = locus YDR334W, strain swr1, active compounds read low
[23] = locus YDR335W, strain msn5, active compounds read low
[24] = locus YDR392W, strain spt3, active compounds read low
[25] = locus YEL003W, strain gim4, active compounds read low
[26] = locus YEL037C, strain rad23, active compounds read low
[27] = locus YEL061C, strain CIN8 (second series), active compounds read low
[28] = locus YER015W, strain faa2, active compounds read low
[29] = locus YER016W, strain bim1, active compounds read low
[30] = locus YER111C, strain swi4, active compounds read low
[31] = locus YER155C, strain BEM2 (second series), active compounds read low
[32] = locus YFR010W, strain ubp6, active compounds read low
[33] = locus YGL167C, strain pmr1, active compounds read low
[34] = locus YGL173C, strain kem1, active compounds read low
[35] = locus YGL227W, strain vid30, active compounds read low
[36] = locus YGL240W, strain doc1, active compounds read low
[37] = locus YGL253W, strain hxk2, active compounds read low
[38] = locus YHR013C, strain ard1, active compounds read low
[39] = locus YHR027C, strain rpn1, active compounds read low
[40] = locus YHR142W, strain chs7, active compounds read low
[41] = locus YJL092W, strain hpr5, active compounds read low
[42] = locus YJL095W, strain BCK1 (second series), active compounds read low
[43] = locus YJL115W, strain asf1, active compounds read low
[44] = locus YJL129C, strain trk1, active compounds read low
[45] = locus YJL154C, strain vps35, active compounds read low
[46] = locus YJL164C, strain tpk1, active compounds read low
[47] = locus YJL166W, strain qcr8, active compounds read low
[48] = locus YJL187C, strain SWE1, active compounds read low
[49] = locus YKL160W, strain elf1, active compounds read low
[50] = locus YKR026C, strain gcn3, active compounds read low
[51] = locus YKR091W, strain srl3, active compounds read low
[52] = locus YLL001W, strain dnm1, active compounds read low
[53] = locus YLL026W, active compounds read low
[54] = locus YLL041C, strain sdh2, active compounds read low
[55] = locus YLR027C, strain aat2, active compounds read low
[56] = locus YLR221C, strain rsa3, active compounds read low
[57] = locus YLR258W, strain gsy2, active compounds read low
[58] = locus YLR262C, strain YPT6 (second series), active compounds read low
[59] = locus YLR320W, strain mms22, active compounds read low
[60] = locus YLR342W, strain FKS1, active compounds read low
[61] = locus YLR357W, strain rsc2, active compounds read low
[62] = locus YLR370C, strain arc18, active compounds read low
[63] = locus YLR384C, strain iki3, active compounds read low
[64] = locus YML120C, strain ndi1, active compounds read low
[65] = locus YMR058W, strain fet3, active compounds read low
[66] = locus YMR125W, strain sto1, active compounds read low
[67] = locus YMR129W, active compounds read low
[68] = locus YMR205C, strain PFK2, active compounds read low
[69] = locus YMR231W, strain pep5, active compounds read low
[70] = locus YNL071W, strain lat1, active compounds read low
[71] = locus YNL209W, strain ssb2, active compounds read low
[72] = locus YNL248C, strain rpa49, active compounds read low
[73] = locus YNL322C, strain KRE1 (second series), active compounds read low
[74] = locus YNR049C, strain mso1, active compounds read low
[75] = locus YOR001W, strain rrp6, active compounds read low
[76] = locus YOR070C, strain gyp1, active compounds read low
[77] = locus YOR080W, strain dia2, active compounds read low
[78] = locus YOR083W, strain WHI5, active compounds read low
[79] = locus YOR106W, strain vam3, active compounds read low
[80] = locus YOR265W, strain rbl2, active compounds read low
[81] = locus YOR270C, strain vph1, active compounds read low
[82] = locus YOR290C, strain snf2, active compounds read low
[83] = locus YPL051W, strain arl3, active compounds read low
[84] = locus YPL078C, strain atp4, active compounds read low
[85] = locus YPL106C, strain sse1, active compounds read low
[86] = locus YPL240C, strain hsp82, active compounds read low

Measured: normalized growth

C=CCSSSCC=C
active: [31] 0.765 | [70] 0.847 | [72] 0.877
inactive: [1] 0.962 | [2] 0.97 | [3] 0.989 | [4] 1 | [5] 0.957 | [6] 0.986 | [7] 0.994 | [8] 0.974 | [9] 0.991 | [10] 0.984 | [11] 1 | [12] 0.98 | [13] 0.973 | [14] 0.984 | [15] 0.97 | [16] 0.987 | [17] 0.988 | [18] 0.965 | [19] 0.984 | [20] 0.937 | locus YDR195W, strain ref2 0.944 | [21] 0.989 | [22] 0.966 | [23] 0.986 | [24] 0.782 | [25] 0.98 | [26] 0.958 | [27] 0.979 | [28] 0.976 | [29] 0.992 | [30] 0.991 | [32] 0.956 | [33] 0.983 | [34] 0.988 | [35] 0.995 | [36] 0.944 | [37] 0.987 | [38] 0.937 | [39] 1 | [40] 0.981 | [41] 0.966 | [42] 0.991 | [43] 0.975 | [44] 0.958 | [45] 0.979 | [46] 0.974 | [47] 0.976 | [48] 0.984 | [49] 0.995 | [50] 0.978 | [51] 0.983 | [52] 0.994 | [53] 0.991 | [54] 0.982 | [55] 0.972 | [56] 0.992 | [57] 0.999 | [58] 0.995 | [59] 0.967 | [60] 0.98 | [61] 0.891 | [62] 0.978 | [63] 1.01 | [64] 0.974 | [65] 0.975 | [66] 0.946 | [67] 0.98 | [68] 0.967 | [69] 0.978 | [71] 0.992 | [73] 0.974 | [74] 0.98 | [75] 0.96 | [76] 0.992 | [77] 0.972 | [78] 1 | [79] 0.949 | [80] 0.984 | [81] 0.941 | [82] 0.964 | [83] 0.979 | [84] 0.988 | [85] 0.976 | [86] 0.995

C=CCSSCC=C
active: locus YHR079C, strain IRE1, active compounds read low 0.841 | locus YJL095W, strain BCK1, active compounds read low 0.822 | locus YOR231W, strain MKK1, active compounds read low 0.823
inactive: [1] 1.02 | [2] 1.04 | [3] 1.03 | [4] 1.03 | [5] 1.03 | [6] 1.02 | [7] 1.04 | [8] 1.04 | [9] 1.02 | [10] 1.04 | [11] 1.03 | [12] 1.03 | [13] 1.03 | [14] 1.04 | [15] 1.05 | [16] 1.03 | [17] 1.04 | [18] 1.03 | [19] 1.07 | [20] 1.08 | locus YDR195W, strain ref2 1.04 | [21] 1.03 | [22] 1.03 | [23] 1.04 | [24] 0.901 | [25] 1.03 | [26] 1.03 | [27] 1.02 | [28] 1.03 | [29] 1.03 | [30] 1.06 | [31] 0.951 | [32] 1.05 | [33] 1.04 | [34] 1.05 | [35] 1.05 | [36] 1.05 | [37] 1.04 | [38] 1.02 | [39] 1.04 | locus YHR030C, strain SLT2, active compounds read low 0.858 | [40] 1.02 | [41] 1.04 | [42] 1.03 | [43] 1.04 | [44] 1.03 | [45] 1.02 | [46] 1.01 | [47] 1.03 | [48] 1.03 | locus YJR066W, strain TOR1, active compounds read low 0.879 | [49] 1.01 | [50] 1.03 | [51] 1.03 | [52] 1.01 | [53] 1.03 | [54] 1.03 | [55] 1.03 | locus YLR113W, strain HOG1, active compounds read low 0.881 | [56] 1.01 | [57] 1.03 | [58] 1.03 | [59] 1.05 | [60] 1.04 | [61] 0.974 | [62] 1.04 | [63] 1.03 | [64] 1.02 | [65] 1.03 | [66] 1.01 | [67] 1.04 | [68] 1.05 | [69] 1.03 | [70] 0.923 | locus YNL183C, strain NPR1, active compounds read low 0.864 | [71] 1.03 | [72] 0.96 | [73] 1.04 | [74] 1.03 | [75] 1.01 | [76] 1.02 | [77] 1.04 | [78] 0.998 | [79] 1.04 | [80] 1.03 | [81] 1.05 | [82] 0.975 | [83] 1 | [84] 1.01 | [85] 1.07 | [86] 1.03 | locus YPL256C, strain CLN2, active compounds read low 0.862
